This passage reports Potency and activation results from PubChem BioAssay (Tox21).

SMILES strings stand for the structures. A number with no mark means an inactive call. A call without a number means that no potency is given here. Calls of active or inactive are those of the source. The call rests on the fitted dose curve.
Potency means the concentration at half of the fitted maximal effect.

Thyrotropin-releasing hormone receptor (Homo sapiens), sequence (P34981 whole entry, looked up): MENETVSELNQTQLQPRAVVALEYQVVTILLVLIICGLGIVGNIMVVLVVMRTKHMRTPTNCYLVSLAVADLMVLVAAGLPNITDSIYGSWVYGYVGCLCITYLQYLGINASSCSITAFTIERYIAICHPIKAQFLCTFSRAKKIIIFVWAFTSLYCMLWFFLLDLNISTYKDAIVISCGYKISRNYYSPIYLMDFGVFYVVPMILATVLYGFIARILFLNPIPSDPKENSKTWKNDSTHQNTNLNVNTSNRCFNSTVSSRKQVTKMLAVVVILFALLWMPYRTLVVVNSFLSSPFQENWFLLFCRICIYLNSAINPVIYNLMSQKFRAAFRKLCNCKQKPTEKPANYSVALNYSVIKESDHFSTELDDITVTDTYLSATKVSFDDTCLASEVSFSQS

For this assay, the target named is Thyrotropin-releasing hormone receptor (Homo sapiens) (UniProt P34981). As to the kind of experiment: qHTS assay to identify small molecule agonists of the thyrotropin-releasing hormone receptor (TRHR) signaling pathway (AID 1346891).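 On activation: HEK293 cells expressing TRHR with calcium dye readout.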 The note with it: TRHR-HEK293 calcium fluorescence, agonist mode; series mostly up to 57.6 µM. The source says:
National Center for Advancing Translational Sciences [NCATS] NIH Chemical Genomics Center [NCGC] U.S. Environmental Protection Agency [EPA] National Institutes of Environmental Health Sciences [NIEHS] National Toxicology Program [NTP] Assay overview: Thyrotropin-releasing hormone (TRH) receptor (TRHR) is a G-protein-coupled receptor which binds the tripeptide thyrotropin releasing hormone. TRHR is found in the brain and, when bound by TRH, acts (through phospholipase C) to increase intracellular inositol trisphosphate. It plays a crucial role in the anterior pituitary where it controls the synthesis and secretion of thyroid stimulating hormone and prolactin. The TRHR-Hek293 assay is a cell-based assay, and it has the potential to screen G protein-coupled receptors. A compound/drug can either activate (agonist) or suppress (antagonist) GPCRs that can be monitored by levels of intracellular calcium. Using this assay, the Tox21 10K compound library was screened to identify potential TRHR agonists.
Assay Protocol Summary: The TRHR-Hek293 cells were dispensed at 1500cells/4uL/well in 1536-well black-clear bottom plates using a Multidrop dispenser. After the assay plates were incubated at a 37 C/5% CO2 incubator for 18 hours, 4 uL of Dye-Loading Solution was added to each well. The plates were incubated at 37 C for 2 hours. For agonist mode, 23 nL of compounds dissolved in DMSO, positive controls or DMSO only was transferred to the assay plate by a pin tool. The fluorescence intensity in the plates was measured using FDSS 7000EX kinetic plate reader for 3 min at 1 sec intervals. Each test compound was measured at 15 concentrations and in triplicates.
For `O=C1CCCCCCCCCCCCCC1`, the Potency entry was “inactive”.
In the case of `Oc1ccc(Cl)cc1C1CCCC1`, the Potency entry is “inactive”.
Regarding `CC(=O)[C@]1(O)Cc2c(O)c3c(c(O)c2[C@@H](O[C@H]2C[C@H](N)[C@H](O)[C@H](C)O2)C1)C(=O)c1ccccc1C3=O`, the Potency result was “inactive”.
On the same count and under the same terms, for `CCCCC/C=C\C=C\C(=O)OCC` the value was “inactive”; for `CC/C(=C(/c1ccc(O)cc1)c1ccc(OCCN(C)C)cc1)c1ccccc1`, “inactive”.
On the same count and under the same terms, under `CCC(C)(C)c1ccc(CC(C)CN2C[C@@H](C)O[C@@H](C)C2)cc1` (stereo not given in full) stands “inactive”; under `COc1cccc(-c2ccc(/C=C\CN3CCCCCC3)cc2Cl)c1`, “inactive”; under `O=[N+]([O-])c1ccc(CO)cc1`, “inactive”.
With `COC(=O)c1ccc([N+](=O)[O-])cc1`, the Potency entry was “inactive”.
Same read-out and setting: for `O=C1OC2(c3ccccc31)c1ccc(O)c(Br)c1Oc1c2ccc(O)c1Br` the value was 3.89 µM (active).
For `CC(C=O)c1ccccc1` (stereo not given), the Potency result was “inactive”.
For the compound `O=C(O)CN(CCCN(CC(=O)O)CC(=O)O)CC(=O)O`, the activation is 0.0527% [at 11.8 µM].
`CC/C=C\C/C=C\C/C=C\CCCCCCCC(=O)OC`: the Potency result is “inactive”.
Take `Cc1ccc2sc3cccc(C)c3c2c1`: the Potency result is “inactive”.
On to `CN(C/C=C/c1ccccc1)Cc1cccc2ccccc12`, for which the Potency entry is “inactive”.
As to `N#Cc1nc(Cl)c(Cl)c(Cl)c1Cl`, the Potency result is “inactive”.
With `O=C(O)C[C@H](O)C[C@H](O)/C=C/c1c(C2CC2)nc2ccccc2c1-c1ccc(F)cc1`, the activation was -0.474% [at 11.8 µM].
`COCCC(=O)OC`: the Potency result is “inactive”.
Still for that read-out and setting: under `CCCCCCCCCCCC(=O)Cl` stands “inactive”.
Take `CCCCCCCCCCCCS(=O)(=O)Cl`: the activation was 0.0016% [at 11.8 µM].
As for `CCc1c(C)cc(N)c(CC)c1N`, the Potency entry is “inactive”.
Same read-out and setting: under `CCOc1ccc([N+](=O)[O-])cc1` stands “inactive”; under `SC1CCCCC1`, “inactive”.
Regarding `[Cl][Eu]([Cl])[Cl]`, the Potency entry is “inactive”.
The same measure, in the same setting: under `O=C1OC(O)C(C(Cl)Cl)=C1Cl` (stereo not given) stands “inactive”; under `O=C1CCC(=O)N1`, “inactive”.
The same measure, in the same setting: for `CCOc1nc(F)cc2nc(S(=O)(=O)Nc3c(Cl)cccc3C(=O)OC)nn12` the value was “inactive”; for `Cc1ccc(N=Nc2c(O)ccc3ccccc23)c(C)c1`, “inactive”.
Take `CCCCNc1ccc(NCCCC)c2c1C(=O)c1ccccc1C2=O`: the activation was -0.167% [at 11.8 µM].
Regarding `CC1CCC(C(C)(C)O)CC1` (stereo not given), the Potency result is “inactive”.
Still for that read-out and setting: under `Cc1ccc(C2OC[C@@H]3OC(c4ccc(C)cc4)O[C@H]([C@H](O)CO)[C@@H]3O2)cc1` (stereo not given in full) stands “inactive”; under `O=C(CCN1CCC(c2ccccc2)C1)c1ccc2c(c1)OCCO2` (stereo not given), “inactive”; under `COc1ccc(OC)c(N=Nc2c(O)ccc3ccccc23)c1`, “inactive”.
The same measure, in the same setting: under `CCCCCCCCCCCCCCCCC(C(=O)O)C(O)(CC(=O)O)C(=O)O` (stereo not given) stands “inactive”; under `CC(C)(C)c1cc(CCC(=O)OCCSCCOC(=O)CCc2cc(C(C)(C)C)c(O)c(C(C)(C)C)c2)cc(C(C)(C)C)c1O`, “inactive”; under `C=C(C)CCO`, “inactive”.
On the same count and under the same terms, for `Oc1cccc2c(O)cccc12` the value was “inactive”; for `CCOC(=O)[C@H](O)[C@@H](O)C(=O)OCC`, “inactive”; for `CC1=CC[C@@H](C(C)(C)O)CC1`, “inactive”.
Regarding `c1ccc2occc2c1`, the Potency result is “inactive”.
